Among the data in PubChem BioAssay (EPA / NIEHS) are outcome and AC50 values, retold here.

Usually AC50 stands for the concentration at which the activity in the assay is half-maximal.

Read-out in test [1]: Thrombomodulin, THBD (gene 7056)
Description: BSK_3C_Thrombomodulin: BioMAP Diversity Plus: 3C Assay for Thrombomodulin Biomarker Activity (AID 2283029). The following applies: primary human endothelial cells (HUVEC); actives raise or lower the signal. The procedure, abridged: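 Endothelial cells from umbilical vein are dosed with test chemical and incubated 24 h. Thrombomodulin is then quantified by ELISA, with DMSO serving as negative control and activity baseline.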

Read-out in test [2]: Urokinase-type plasminogen activator receptor (uPAR), PLAUR (gene 5329)
Kind of test: BSK_4H_uPAR: BioMAP Diversity Plus: 4H Assay for Urokinase-type plasminogen activator receptor (uPAR) Biomarker Activity (AID 2283030). The following applies: primary human endothelial cells (HUVEC); actives raise or lower the signal. An outline of the steps: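 Endpoint derived via bidirectional curve fitting against DMSO baseline; readout was ELISA detection of uPAR on umbilical vein endothelial cells at 24 h post-treatment, with SRB-stained parallel cultures assessing cytotoxicity.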

Read-out in test [3]: Human Leukocyte Antigen - DR isotype (HLADR), HLA-DRA (gene 3122)
Description: BSK_BE3C_HLADR: BioMAP Diversity Plus: BE3C Assay for Human Leukocyte Antigen - DR isotype (HLADR) Biomarker Activity (AID 2283032). The following applies: primary human bronchial epithelial cells; actives raise or lower the signal. An outline of the steps: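 Chemicals are dosed onto BE3C bronchial epithelial cultures of human origin and left 24 h. HLA-DR is then measured by ELISA, and the endpoint is fitted in both directions using DMSO as the activity baseline.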

Read-out in test [4]: Vascular cell adhesion molecule 1 (VCAM1), VCAM1 (gene 7412)
Description: BSK_4H_VCAM1: BioMAP Diversity Plus: 4H Assay for Vascular cell adhesion molecule 1 (VCAM1) Biomarker Activity (AID 2283033).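 As to outcome: cell-surface VCAM-1 protein measured by ELISA.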 The following applies: primary human endothelial cells (HUVEC); actives raise or lower the signal. An outline of the steps:
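Chemicals are added to primary human umbilical vein endothelial cells. After 24 h, VCAM-1 levels are measured by ELISA. Values come from bidirectional fitting referenced to DMSO.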

Read-out in test [5]: Interferon-gamma inducible Protein 10 (IP10), CXCL10 (gene 3627)
Description: BSK_BE3C_IP10: BioMAP Diversity Plus: BE3C Assay for Interferon-gamma inducible Protein 10 (IP10) Biomarker Activity (AID 2283034). The following applies: primary human bronchial epithelial cells; actives raise or lower the signal. An outline of the steps:
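IP-10 quantified by ELISA serves as the endpoint. Cells: primary human bronchial epithelium, read 24 h after compound addition. Activity is derived by bidirectional fitting with DMSO as negative control.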

Read-out in test [6]: Monokine induced gamma interferon (MIG), CXCL9 (gene 4283)
Kind of test: BSK_BE3C_MIG: BioMAP Diversity Plus: BE3C Assay for Monokine induced gamma interferon (MIG) Biomarker Activity (AID 2283035).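 As to outcome: MIG protein measured by ELISA in BE3C cultures after 24 h of dosing.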 The following applies: primary human bronchial epithelial cells; actives raise or lower the signal. The procedure, abridged:
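hu bronchial epithelial 1° cells, 24 h cpd; MIG by ELISA; bidirectional fit, DMSO = baseline.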

Read-out in test [7]: Plasminogen activator inhibitor-1 (PAI1), SERPINE1 (gene 5054)
Description: BSK_BE3C_PAI1: BioMAP Diversity Plus: BE3C Assay for Plasminogen activator inhibitor-1 (PAI1) Biomarker Activity (AID 2283037). The following applies: primary human bronchial epithelial cells; actives raise or lower the signal. The procedure, abridged: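 Values derive from bidirectional fitting against DMSO baseline of PAI-1 levels, measured by ELISA in human bronchial epithelial cells 24 h after compound addition.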

Read-out in test [8]: urokinase plasminogen activator (uPA), PLAU (gene 5328)
Kind of test: BSK_BE3C_uPA: BioMAP Diversity Plus: BE3C Assay for urokinase plasminogen activator (uPA) Biomarker Activity (AID 2283038).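 As to outcome: uPA protein level quantified by ELISA in cell cultures; uPA read one day after compound addition.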 The following applies: primary human bronchial epithelial cells; actives raise or lower the signal. An outline of the steps: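 Using confluent primary human lung bronchial epithelial cultures, we dosed chemicals, waited 24 h, then ran a uPA ELISA, fitting bidirectionally against DMSO.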

Read-out in test [9]: Transforming growth factor beta 1 (TGFb1), TGFB1 (gene 7040)
Description: BSK_BE3C_TGFb1: BioMAP Diversity Plus: BE3C Assay for Transforming growth factor beta 1 (TGFb1) Biomarker Activity (AID 2283036;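 as to outcome: TGF-b1 protein level measured by ELISA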). The following applies: primary human bronchial epithelial cells; actives raise or lower the signal. An outline of the steps:
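Bronchial epithelial primary cells are treated with test chemical, then TGF-b1 is quantified by ELISA after 24 hours. Values derive from bidirectional fitting against DMSO, with cytotoxicity checked by SRB staining in parallel cultures.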

The structures appear in SMILES notation. The source made the active and inactive calls. The calls were made as follows: active = hit-call score of the fitted dose curve at least 0.9, where 1 is the maximum; inactive = score below 0.9.

On to `COc1ccc(-c2ccccc2)cc1NNC(=O)OC(C)C`, for which the result in [1], in test [2], in test [3], in test [4], in test [5] and in [6] was inactive. Moreover, the result in test [7] and in [8] was inactive.
Take `C=C(C)CN(CC)c1c([N+](=O)[O-])cc(C(F)(F)F)cc1[N+](=O)[O-]`: the outcome in test [1], in test [2], in test [3], in test [4], in test [5] and in test [6] was inactive. Moreover, the result in test [9], in [7] and in test [8] was inactive.
In the case of `O=C(O)c1c(Cl)ccc2cc(Cl)cnc12`, the result in [1], in test [2], in [3], in [4], in test [5] and in test [6] was inactive. In addition, the outcome in test [7] and in test [8] was inactive.
As for `COc1cc(OC)nc(NC(=O)NS(=O)(=O)c2ncccc2OCC(F)(F)F)n1`, the outcome in test [1], in test [2], in test [3], in test [4], in [5] and in [6] was inactive. Also, the result in test [9], in test [7] and in [8] was inactive.
Consider `CCNC(=O)NC(=O)C(C#N)=NOC`, for which the result in [1], in test [2], in test [3], in test [4], in test [5] and in test [6] was inactive. Besides, the outcome in test [7] and in [8] was inactive.
Consider `OC(c1ccc(Cl)cc1)(c1ccc(Cl)cc1)C(Cl)(Cl)Cl`, for which the concentration at half-maximal activity (AC50) is 0.258 µM (active) in test [1]; 31.4 µM (active) in [2]; 11.5 µM (active) in [3]; 28.3 µM (active) in test [4]; 12.2 µM (active) in test [5]; 14.5 µM (active) in test [6]. Moreover, the concentration at half-maximal activity (AC50) in test [7] is 13.9 µM (active). Also, the outcome in test [8] was inactive.
Turning to `CCCN(CC)CC1COC2(CCC(C(C)(C)C)CC2)O1` (configuration not stated), the outcome in [1], in test [2], in test [3], in test [4], in [5] and in [6] was inactive. The outcome in [9], in test [7] and in test [8] was inactive.
Take `CC1(C)C(C=C(Cl)Cl)C1C(=O)OC(C#N)c1cccc(Oc2ccccc2)c1` (configuration not stated): the result in [1], in [2], in [3], in test [4], in test [5] and in [6] was inactive. Besides, the outcome in test [7] and in [8] was inactive.
In the case of `N#CN=C1SCCN1Cc1ccc(Cl)nc1`, the outcome in test [1], in test [2], in [3], in [4], in test [5] and in [6] was inactive. The outcome in test [9], in test [7] and in test [8] was inactive.
Take `CCOc1nc(F)cc2nc(S(=O)(=O)Nc3c(Cl)cccc3Cl)nn12`: the result in [1], in test [2], in test [4], in test [6] and in test [8] was inactive. The AC50 is 27.9 µM (active) in [3], 31.4 µM (active) in [5] and 20.9 µM (active) in [7].
In the case of `CNC(=O)Oc1cccc2ccccc12`, the outcome in [1], in test [2], in test [3], in [5], in test [6] and in test [7] was inactive. In test [8], the result was inactive. Moreover, in test [4], the AC50 is 20 µM (active).
Turning to `CCOc1cc(C(C)(C)C)ccc1C1COC(c2c(F)cccc2F)=N1` (configuration not stated), the outcome in [1] and in test [6] was inactive. In addition, the AC50 in test [2] is 33 µM (active); in test [3] it was 14.3 µM (active); in [4] it was 37.4 µM (active); in [5], 16.3 µM (active); in test [7], 19 µM (active); in test [8], 20 µM (active).
With `COCc1cnc(C2=NC(C)(C(C)C)C(=O)N2)c(C(=O)O)c1` (configuration not stated), the result in [1], in test [2], in test [3], in test [4], in test [5] and in test [6] was inactive. In addition, the result in test [9], in test [7] and in test [8] was inactive.
Turning to `CCOc1nc(C(Cl)(Cl)Cl)ns1`, the outcome in test [1], in test [2], in test [3], in [4], in [5] and in [6] was inactive. Besides, the result in [7] and in [8] was inactive.
Take `CC(C)Nc1nc(Cl)nc(NC(C)C)n1`: the outcome in test [1], in [2], in test [3], in test [4], in test [5] and in test [6] was inactive. Also, the outcome in [7] and in test [8] was inactive.
For the compound `Cc1cnc(C2=NC(C)(C(C)C)C(=O)N2)c(C(=O)O)c1` (configuration not stated), the result in test [1], in test [2], in test [3], in test [4], in test [5] and in test [6] was inactive. Moreover, the outcome in [7] and in test [8] was inactive. Also, the concentration at half-maximal activity (AC50) in test [9] is 4.93 µM (active).
Consider `Cc1cc(C)nc(Nc2ccccc2)n1`, for which the result in test [1], in test [2], in test [3], in test [4], in [5] and in [6] was inactive. Besides, the result in test [7] and in [8] was inactive.
For the compound `CN=C=S`, the result in [1], in test [2], in [3], in test [4], in [5] and in test [6] was inactive. Besides, the result in test [7] and in test [8] was inactive.
Turning to `CCN(CC)c1nc(C)cc(OP(=S)(OC)OC)n1`, the outcome in test [1], in test [2], in test [4], in [5], in test [6] and in [7] was inactive. In addition, in [8], the result was inactive. The AC50 in test [3] was 20 µM (active).
Regarding `COP(=S)(OC)SCn1nnc2ccccc2c1=O`, the outcome in test [1], in test [2], in [3], in test [4], in test [5] and in test [6] was inactive. In addition, the result in test [7] and in test [8] was inactive.
As for `CSC(=O)c1c(C(F)F)nc(C(F)(F)F)c(C(=O)SC)c1CC(C)C`, the result in test [1], in [3], in [4], in test [5], in [6] and in test [7] was inactive. Further, the result in test [8] was inactive.
For the compound `Cc1nc(N(C)C)nc(OC(=O)N(C)C)c1C`, the outcome in [1], in test [2], in test [3], in test [4], in test [5] and in [6] was inactive. Besides, the result in test [9], in [7] and in [8] was inactive.
As for `CCNP(=S)(OC)O/C(C)=C/C(=O)OC(C)C` (configuration not stated), the outcome in test [1], in test [2], in [3], in test [4], in [5] and in test [6] was inactive. Further, the outcome in [7] and in [8] was inactive.
For `O=c1n(Cl)c(=O)n(Cl)c(=O)n1Cl`, the outcome in [1], in [2], in test [3], in [4], in test [5] and in test [6] was inactive. Moreover, the outcome in test [7] and in [8] was inactive.
With `CCOP(=O)(OCC)Oc1nc(Cl)c(Cl)cc1Cl`, the outcome in [1], in test [3], in test [6], in test [7] and in test [8] was inactive. For the same compound, the values for the AC50 in test [2], in [4] and in [5] were 12 µM (active), 26.7 µM (active) and 23.9 µM (active), respectively.
As for `N#Cc1c[nH]cc1-c1cccc2c1OC(F)(F)O2`, the outcome in test [1], in test [3], in test [5], in [6], in test [7] and in test [8] was inactive. For the same compound, the half-maximal activity concentration (AC50) in test [2] was 14.7 µM (active); in [4], 20 µM (active).
`CO/N=C(/C1=NOCCO1)c1ccccc1Oc1ncnc(Oc2ccccc2Cl)c1F`: the result in test [1], in [4], in test [5], in [6], in [7] and in test [8] was inactive. The half-maximal activity concentration (AC50) in test [2] was 15.5 µM (active); in test [3], 11.1 µM (active).
As for `CCC(C)n1c(=O)[nH]c(C)c(Br)c1=O` (configuration not stated), the result in [1], in test [2], in [3], in [4], in [5] and in test [6] was inactive. Further, the outcome in test [9], in [7] and in [8] was inactive.
In the case of `CCSC(=O)N1CCCCCC1`, the result in test [1], in test [2], in test [3], in test [4], in test [5] and in test [6] was inactive. Also, the outcome in [7] and in test [8] was inactive.
Regarding `Clc1nc(Cl)nc(Nc2ccccc2Cl)n1`, the result in test [1], in test [2], in test [3], in test [4], in test [5] and in test [6] was inactive. For the same compound, the result in test [7] and in [8] was inactive.
